Only some compounds are listed: those with a hit (about 2.7% of all), similar ones and a draw of the others.
MsrA inh: bovine MsrA enzyme inhibitors, primary screen, biochemical, absorbance, HTS; Methionine sulfoxide reductase A (Bos taurus); purified bovine MsrA, absorbance read-out; inhibition, % at 15.5 µM; 0.75% of 360,000 active; AID 651718, 2012; in the data active = inhibition above about 4.5%
rCAG binder: binders of r(CAG) RNA repeats, primary screen, biochemical, fluorescence; r(CAG) RNA repeat, TO-PRO-1 dye displacement fluorescence; 1.3% of 370,000 active; inhibition, % at 3 µM; AID 651821, 2012;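 active = inhibition above the plate cutoff, the mean of all test compounds on that plate plus 3 SD, cut at about 35% in these data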;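 also: higher means more dye released from RNA so lower well fluorescence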
NadD inh: inhibitors of S. aureus NadD, primary screen, biochemical, colorimetric, uHTS; inhibition, % at 20 µM; AID 602399, 2012; 0.78% of 360,000 active; purified NadD enzyme, colorimetric absorbance read-out; in the data active = inhibition above about 26%
bovine MsrA act: bovine MsrA enzyme activators, primary screen, biochemical, absorbance, HTS | Methionine sulfoxide reductase A (Bos taurus) | purified bovine MsrA, absorbance read-out | activation, % at 10.6 µM | 0.3% of 360,000 active | AID 602163, 2012; in the data active = activation above about 7.5%
NadD inh conf: inhibitors of S. aureus NadD, confirmation, biochemical, colorimetric, single concentration; 13% of 2,000 active; purified S. aureus NadD, colorimetric enzyme assay; inhibition, % at 20 µM; AID 624309, 2012; shares compounds with NadD inh; in the data active = inhibition mostly above about 42%, no sharp cut-off; inactive = mostly below about 42%
Each line names hits and unclear results; the compound was inactive in the other large screens (follow-up assays come after a bar, where shown); ! = a repeat was not active.

CNC(=O)C[C@H]1C(=O)N(c2ccccc2)C[C@@H]1CSC	none
O=C(C1CC(=O)N(c2ccc3c(c2)OCCO3)C1)N1CCN(c2ccccc2O)CC1 (centres undefined)	none
Cc1cccc(-c2nnn3c2nc(NCCc2ccc(S(N)(=O)=O)cc2)c2ccccc23)c1	NadD inh 34 | NadD inh conf inactive
COc1ccc(C(=O)N/N=C/c2sc(N3CCOCC3)nc2-c2ccccc2)cc1OC	none
CC1CCCN(S(=O)(=O)c2cc(C(=O)NCCc3ccc(S(N)(=O)=O)cc3)ccc2Cl)C1 (centres undefined)	none
COc1ccc(OC)c(S(=O)(=O)N2CCC(C(=O)NCc3cccs3)CC2)c1	none (no result: MsrA inh, NadD inh, bovine MsrA act)
CC1CCCN(c2nc3ccccc3nc2C(C#N)S(=O)(=O)c2cccs2)C1 (centres undefined)	none
O=C1N=C(N2CCN(c3ccccc3)CC2)S/C1=C\c1ccco1	none
O=C(NC[C@H]1CCCO1)c1cccc2c1C(=O)c1ccc(-c3ccc(F)cc3OCc3ccccc3)cc1S2(=O)=O	none
Fc1cc(F)c(F)c(SCCc2ccncc2)c1F	NadD inh 25 | NadD inh conf inactive
CCOC(=O)c1sc(=S)n(-c2cc(F)ccc2F)c1N	none
COc1ccc(C(=O)Nn2c(SCc3cccc([N+](=O)[O-])c3)nc3ccccc3c2=O)cc1	NadD inh 28 | NadD inh conf inactive
COc1ccccc1C1C(C#N)=C(N)N(N(C)C)C2=C1C(=O)CC(C)(C)C2 (centres undefined)	none
Cc1nn(C)c(C)c1CN(C)C(=O)C1c2ccccc2Oc2ccccc21	none
CCOc1ccc(N2C(=O)C3Sc4[nH]c(=O)sc4C(/C=C/c4ccccc4)C3C2=O)cc1 (centres undefined)	rCAG binder 57, NadD inh 32 | NadD inh conf inactive
O=c1c2ccccc2sn1-c1ccc(S(=O)(=O)N2CCCCC2)cc1	NadD inh 31 | NadD inh conf inactive
Cc1cc(CNC(=O)c2cccc3c2C(=O)c2ccc(-c4ccc(F)cc4OCc4ccccc4)cc2S3(=O)=O)c(C(F)(F)F)o1	rCAG binder 42.9, NadD inh 51.9 | NadD inh conf inactive
Nc1[nH]c(C(=O)c2ccccc2)c(-c2ccc([N+](=O)[O-])cc2)c1C(=O)NCCc1c[nH]c2ccccc12	NadD inh 43.5 | NadD inh conf inactive
Cc1cc2nc(/N=C(\N)NC(=O)N3c4ccccc4Sc4ccccc43)nc(C)c2cc1C	NadD inh 27! | NadD inh conf inactive
CC(C)C[C@@H](CNCC(=O)[C@H](C)NC(=O)c1[nH]cnc1C(=O)N[C@@H](C)CN)NC(=O)c1nc[nH]c1C(=O)N[C@@H](C)C(=O)O	none
Nc1[nH]c(C(=O)c2ccc(Br)cc2)c(-c2ccc(Br)cc2)c1C(=O)NCCc1c[nH]c2ccccc12	NadD inh 50.0 | NadD inh conf inactive
CC1(C)Cc2c(C#N)c(N3CCN(C(=O)c4ccccc4)CC3)nc(-c3ccco3)c2CS1	NadD inh 43.3 | NadD inh conf inactive
CCN(CC(=O)Nc1ccc(NC(C)=O)cc1)C(=O)c1cccc2ccccc12	none
Cc1ccc2nc(/N=C(\N)NC(=O)N3c4ccccc4Sc4ccccc43)nc(C)c2c1	NadD inh 31 | NadD inh conf inactive
COc1ccc(-c2csc(/C(C#N)=C\c3ccc(O)c([N+](=O)[O-])c3)n2)cc1OC	NadD inh 27 | NadD inh conf inactive
O=C(Cn1c2ccccc2c(=O)c2ccccc21)N/N=C/c1cc([N+](=O)[O-])ccc1N1CCCCC1	NadD inh 47 | NadD inh conf inactive
Cc1c2ccccc2nc2ccccc12	none
CCOC(=O)c1ccc(-c2ccc(N3C(c4ccsc4)=Cc4ccc(F)cc4C3c3c[nH]c4ccc(C#N)cc34)cc2)cc1F (centres undefined)	NadD inh 30 | NadD inh conf inactive
N#C/C(=C\c1ccc(-c2cccc([N+](=O)[O-])c2)o1)C(=O)Nc1nc(-c2cccs2)cs1	NadD inh 41.9 | NadD inh conf inactive
COc1cc(C(NC(C)=O)NC(C)=O)ccc1OCc1ccccc1	none
CCCNc1c(F)c(F)c2c(C)c3ccccc3nc2c1F	NadD inh 39.5 | NadD inh conf inactive
CCc1ccc(OCC(O)CN2CCN(c3ccc(OC)cc3)CC2)cc1 (centres undefined)	none

Bioassay records deposited in PubChem BioAssay by several laboratories.
